In PubChem BioAssay AID488975 (Johns Hopkins Ion Channel Center, 2010):
The campaign covered roughly 310,000 compounds. About 2,600 (0.84%) were called active.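 Rule for the calls: active = B-score over 3 SD under the library average, and starting fluorescence ratio not unusually high; inactive = the rest.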 Many of the other results were omitted from the sample, so actives are more common in it than they were.

Target: High affinity choline transporter 1 (Homo sapiens) (UniProt Q9GZV3)
Experiment: inhibitors of human choline transporter CHT (AID 488975);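 for B-score: choline stimulus applied at its EC90 after an EC20 pre-addition; B-score computed on integrated fluorescence ratio after choline addition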
Details: CHT-expressing cells, membrane potential dye, choline response, at 10 µM; stronger effect = lower value

Sequence of High affinity choline transporter 1 (Homo sapiens) (Q9GZV3 whole entry, looked up): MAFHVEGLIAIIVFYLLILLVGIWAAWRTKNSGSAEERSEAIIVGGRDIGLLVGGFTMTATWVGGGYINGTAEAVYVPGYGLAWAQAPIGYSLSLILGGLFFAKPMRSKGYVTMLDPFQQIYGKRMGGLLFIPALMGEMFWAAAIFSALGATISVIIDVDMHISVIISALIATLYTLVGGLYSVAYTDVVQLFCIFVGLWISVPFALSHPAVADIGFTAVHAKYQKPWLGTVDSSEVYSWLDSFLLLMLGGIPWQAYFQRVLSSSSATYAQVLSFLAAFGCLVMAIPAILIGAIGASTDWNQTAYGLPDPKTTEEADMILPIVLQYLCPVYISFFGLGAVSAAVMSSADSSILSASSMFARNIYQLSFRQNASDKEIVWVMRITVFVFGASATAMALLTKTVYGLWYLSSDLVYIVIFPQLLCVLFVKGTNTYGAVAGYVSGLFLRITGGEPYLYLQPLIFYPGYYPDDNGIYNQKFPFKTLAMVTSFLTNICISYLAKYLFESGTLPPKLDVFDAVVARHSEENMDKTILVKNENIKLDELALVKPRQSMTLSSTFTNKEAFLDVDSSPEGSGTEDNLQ

Structure (SMILES) | B-score
CCNC(=O)CC1C(=O)N(c2ccc(F)cc2)C(=O)N1Cc1cccs1 (configuration not stated) | inactive
CCCn1c2ccccc2c2cnn(CC(=O)NCCCN3CCCCC3CC)c(=O)c21 (configuration not stated) | -7.41 (active)
FC(F)(F)c1ccc2c3n(nc2c1)CCN=C3c1ccc(Cl)cc1 | inactive
COc1cc(OC)cc(C(=O)NCCCn2ccnc2)c1 | inactive
O=C1/C(=C/c2ccc(F)cc2)SC(=S)N1CCCC(=O)N1CCCCC1CCO (configuration not stated) | inactive
CC1CCN(C(=O)c2cccc(S(=O)(=O)N3CCCc4ccccc43)c2)CC1 | inactive
Cc1cc(C)n(-c2nc(SCC(=O)N3CCCC3)c3c4c(sc3n2)CCCC4)n1 | inactive
CN(C)Cc1c(C(=O)N/N=C/c2ccccc2OCc2ccc(F)cc2)nnn1-c1nonc1N | inactive
COc1ccc(N2CC(NS(=O)(=O)c3ccc4ccccc4c3)CC2=O)cc1 (configuration not stated) | inactive
O=C(O)CC1=C(Nc2ccccc2)C(=O)N(c2ccccc2)C1c1ccc(Cl)cc1 (configuration not stated) | -9.58 (active)
COc1ccc2oc(C(=O)N(CC(C)C)C3CCS(=O)(=O)C3)c(C)c2c1 (configuration not stated) | inactive
Cc1onc(-c2ccccc2Cl)c1C(=O)OCc1nnc(-c2ccccc2)o1 | inactive
COc1ccc(Cc2nnc(SCC(=O)Nc3ccc(C)c(Cl)c3)[nH]c2=O)cc1 | inactive
CCCCCn1c(=O)c(C(=O)OCC)c(Cl)c2ccccc21 | -5.74 (active)
CN(CC(=O)Nc1cccc(F)c1)C(=O)C1=COCCO1 | inactive
CCc1ccc(C(=O)NNC(=O)C2CCN(c3ncnc4sc(C)c(C)c34)CC2)cc1 | inactive
COc1ccc(OCCCC(=O)Oc2ccc(OC)cc2)cc1 | inactive
CNC(=O)/C(=C\C=C\c1ccccc1)NC(=O)c1ccc([N+](=O)[O-])cc1 | inactive
O=C(c1ccc(F)c(S(=O)(=O)N2CCOCC2)c1)N(CCc1ccccc1)Cc1ccccc1 | inactive
CCN(CC)CCn1cnc2c1c(=O)[nH]c(=O)n2Cc1ccccc1 | inactive
C/C(=N\NC(N)=S)c1cccnc1 | -9.98 (active)
COc1nc(OC)nc(N(C)CCO)n1 | -12.4 (active)
Cc1ccc(C(=O)NCCN2CCOCC2)cc1C | inactive
CCN1C(=O)[C@H]2[C@@H](c3ccc(-c4ccc(F)cc4)cc3)N[C@@](Cc3ccccc3)(C(=O)OC)[C@H]2C1=O | inactive
C=C(C)CNC(=O)c1ccc(OC2CCN(C(=O)COC)CC2)cc1 | inactive

Structure (SMILES) | B-score
COc1ccc(NS(=O)(=O)c2ccc(C)c(C(=O)NCC(c3cccs3)N3CCOCC3)c2)cc1 (configuration not stated) | inactive
O=C(Nc1cccc2cccnc12)c1cccc(N2C(=O)CCC2=O)c1 | inactive
Cc1ccc(C(=O)CSc2ccccc2C(=O)O)cc1 | inactive
CCCNC(=O)c1ccc(N2CCC3(CC2)CC(c2cccc(Br)c2)=NO3)c(NC(=O)c2ccco2)c1 | inactive
C=CCn1cnc2scc(-c3ccccc3)c2c1=O | inactive
CCC1(c2ccccc2)NC(=O)N(CC(=O)Nc2ccccc2C(=O)NC2CCCC2)C1=O (configuration not stated) | inactive
Cc1ccc2nc(Nc3ccccc3)cc(C)c2c1 | -8.75 (active)
Cc1ccc(N(Cc2ccc(C(=O)Nc3ccccc3C(=O)NCc3ccco3)cc2)S(C)(=O)=O)cc1C | inactive
Cc1ccc(-c2csc(NC(=O)C3=COCCO3)n2)cc1C | inactive
CC1CCCC(NC(=O)c2cccc(N3CCCC3=O)c2)C1C (configuration not stated) | -5.25 (active)
O=C(/C=C\c1cn(-c2ccccc2)nc1-c1cccs1)N1CCOCC1 | inactive
O=C(Cc1ccc(Br)cc1)NCCc1ccccc1 | inactive
COc1ccc(CCNC(=O)C(=O)NCC2OCCN2S(=O)(=O)c2cccs2)cc1OC (configuration not stated) | inactive
Cc1sc2c(c1C)c(=O)n(-c1ccccc1)c(=O)n2CC(=O)NCC1CCCO1 (configuration not stated) | inactive
CCN(CC)c1ccc(NC(=O)c2ccc(=O)[nH]c2)cc1S(=O)(=O)Nc1ccc(OC)cc1 | inactive
CCOC(=O)C1(CCOC)CCN(Cc2ccc(C(=O)OC)cc2)CC1 | -7.63 (active)
O=C(Nc1ccccc1)c1ccco1 | inactive
Cc1cc(/C=C2/NC(=O)NC2=O)c(C)n1-c1cccnc1 | inactive
CCc1ccc2c(c1)C1(NN=C(c3ccccc3)S1)C(=O)N2 (configuration not stated) | -6.53 (active)
CCCn1c(C)cc(-c2csc(NC(=O)CCc3nc4ccccc4c(=O)[nH]3)n2)c1C | inactive
O=C(Cn1ncc2c3ccccc3n(Cc3ccccc3)c2c1=O)NCCCN1CCOCC1 | -8.06 (active)
O=C(C1CCN(S(=O)(=O)c2ccc(Br)s2)CC1)N1CCN(C2CCCCC2)CC1 | inactive
O=C(NCC(c1cccs1)N1CCOCC1)c1cc(Cl)ccc1[N+](=O)[O-] (configuration not stated) | inactive
CC1C(=O)N2CCCc3cc(S(=O)(=O)NCc4ccc(F)cc4)cc1c32 (configuration not stated) | inactive
O=C(NCC1(N2CCCCC2)CCCCC1)c1ccc(NS(=O)(=O)c2ccc(F)cc2)cc1 | inactive

Structure (SMILES) | B-score
O=C(c1ccc(F)cc1)N1CCC(C(=O)N2CCN(S(=O)(=O)c3ccccc3Br)CC2)CC1 | inactive
CC(C)CN(C(=O)c1ccc2c(c1)OCO2)C1CCS(=O)(=O)C1 (configuration not stated) | inactive
Cc1[nH]c2ccccc2c1C(=O)CN1CCCC(C)C1 (configuration not stated) | -6.04 (active)
COc1ccc(OCC(=O)OCCN(C)C)cc1 | -11 (active)
Cc1ccc(C)c(C(=O)N2CCC(n3nccc3NC(=O)C3CC3)CC2)c1 | inactive
Cc1c(C(=O)OC(C)C)sc(NC(=O)c2cccnc2)c1C#N | -5.25 (active)
COc1cc(NC(=O)CSC(=S)N2CCCC2)c(OC)cc1Cl | inactive
Cc1cc(NC(=O)C(C)SCC(=O)Nc2ccccc2N2CCCCC2)no1 (configuration not stated) | inactive
CN(/N=C/c1ccccc1)C(=S)c1ccccc1 | inactive
O=C(Nc1ccc2ccccc2c1)/C(=C/c1cccc(Br)c1)NC(=O)c1ccco1 | inactive
O=C(O)/C=C/c1cn(-c2ccccc2)nc1-c1cccs1 | inactive
O=C(c1c(F)cccc1Cl)N1CCN(S(=O)(=O)c2ccc3c(c2)OCCCO3)CC1 | -5.01 (active)
S=C(Nc1cccc(Cl)c1)Nc1ccc2cn[nH]c2c1 | inactive
O=S(=O)(Nc1ccccn1)c1cccc(S(=O)(=O)c2ccc(Cl)cc2)c1 | inactive
O=S(=O)(NCCc1csc(-c2ccccc2)n1)c1cccnc1 | inactive
CC1CCN(c2ccc(-c3ccc(NC(=O)c4ccco4)cc3)nn2)CC1 | inactive
COc1ccc(S(=O)(=O)N2CCOC23CCN(S(=O)(=O)c2ccc([N+](=O)[O-])cc2)CC3)cc1 | inactive
CCOCCCN(C)C1CCN(C(=O)c2oc3ccccc3c2NC(=O)Cc2cccc([N+](=O)[O-])c2)CC1 | inactive
COc1ccc(C2=NOC(Cn3nc(C(=O)NCc4ccc5c(c4)OCO5)cc3-c3ccccc3)C2)cc1 (configuration not stated) | inactive
COc1ccc(S(=O)(=O)N2CCCCC2)cc1NC(=O)C1CC(=O)N(c2ccc3c(c2)OCCO3)C1 (configuration not stated) | inactive
COc1ccc(S(=O)(=O)N(CC(=O)N/N=C/c2ccc(C(=O)O)cc2)Cc2ccccc2)cc1OC | inactive
COc1ccc(C(CNC(=O)c2cccc(S(=O)(=O)Nc3ccccc3Cl)c2)N2CCOCC2)cc1 (configuration not stated) | inactive
CCN(C(=O)COC(=O)C1CCN(S(=O)(=O)c2ccc(C)c(C)c2)CC1)C1CCS(=O)(=O)C1 (configuration not stated) | inactive
COc1ccc(C(=O)N(Cc2ccccc2)c2ccc(C)cc2)cc1S(=O)(=O)N1CCOCC1 | inactive
COc1ccc(NC(=O)c2ccccc2[N+](=O)[O-])cc1OC | inactive

Structure (SMILES) | B-score
O=C(CCN1CCN(C/C=C/c2ccccc2)CC1)Nc1cccc(F)c1 | inactive
Cc1cccc(CSc2nnc(Cn3c(=O)sc4ccccc43)n2C)c1 | inactive
OCC[C@H]1C[C@@H](O)[C@H](O)[C@@]2(OCCc3ccccc32)O1 | inactive
O=C(CN1C(=O)NC2(CCCC2)C1=O)OCCOc1ccc(F)cc1 | inactive
O=C(Nc1cccc(C(F)(F)F)c1)c1ccc(N2CCNCC2)c([N+](=O)[O-])c1 | inactive
Cc1nc2sc3c(c2c(=O)n1NC(=O)CCl)CCCC3 | inactive
CN(CC(=O)NCc1cccnc1)S(=O)(=O)c1cc(Cl)ccc1Cl | inactive
O=C(CSC1=NS(=O)(=O)c2cc(F)ccc2N1)Nc1ccccc1F | inactive
CCC(C)c1ccc(NC(=S)NCc2ccccn2)cc1 (configuration not stated) | -9.17 (active)
C/C(=N\N=C(N)N)c1ccc(Cl)cc1 | -9.9 (active)
COC(=O)c1ccc(SCc2ccccc2)nc1 | inactive
CC(C)C(=O)Nc1cccc(NC(=S)NC(=O)C(c2ccccc2)c2ccccc2)c1 | inactive
COCCNC(=O)c1ccc(Cn2c(SCC(=O)NCC3CCCO3)nc3ccc(Br)cc3c2=O)cc1 (configuration not stated) | inactive
O=S(=O)(Nc1ccc(Cl)cn1)c1cnc(Cl)c(Br)c1 | -8.67 (active)
CCCCN(C1CCS(=O)(=O)C1)S(=O)(=O)c1ccc(C(C)C)cc1 (configuration not stated) | inactive
COc1ccc(C(=O)Nc2ccc(S(=O)(=O)Nc3onc(C)c3C)cc2)cc1OC | inactive
CC1(C)CC(=O)c2ccc(O)cc2O1 | inactive
C=CCNC(=O)C1CC2c3ccccc3C1c1ccccc12 (configuration not stated) | inactive
O=C1c2ccccc2C(=O)c2c1cccc2N1CCN(C/C=C/c2ccccc2)CC1 | inactive
CC12CCC(=O)N1C(C(=O)Nc1ccc(F)c(F)c1F)CS2 (configuration not stated) | inactive
O=S(=O)(c1cccc(-c2nnc(SC(F)F)n2-c2ccccc2)c1)N1CCCCC1 | -6.54 (active)
CC(=O)Nc1ccc(NC(=O)CSC2=NS(=O)(=O)c3ccccc3N2)cc1 | inactive
